PubChem BioAssay (NCATS)
Results filed as inconclusive are left out. Entries that show only a call come without a potency. Activity calls are given as the source filed them. Calls come from the whole dose curve; as a rule, active = well fitted curve in the direction sought with a large enough effect; inconclusive = small, poorly fitted or top-dose-only effect, or another doubt; inactive = no such curve, though single readings can be large; an effect the other way counts as inactive or inconclusive.

Columns and labels:
[1] = molecular target: Aldehyde dehydrogenase, mitochondrial (Homo sapiens) (UniProt P05091); assay: qHTS for Inhibitors of the Aldehyde Dehydrogenase Family (ALDH2) Primary screen (AID 2061308); note: nearly all actives have a fitted effect of over 55% in size
[2] = molecular target: Retinaldehyde dehydrogenase 3 (Homo sapiens) (UniProt P47895); assay: qHTS for Inhibitors of the Aldehyde Dehydrogenase Family (ALDH1A3) Primary screen (AID 2061315)

With `Cc1ccc(S(=O)(=O)Nc2cnccc2C(=O)Nc2cccc3ccccc23)cc1` the Potency [1] was “inactive” and the Potency [2] was “inactive”.

For `COc1ccc(C2c3c(N)nc(CCCc4ccccc4)nc3Oc3ccc4ccccc4c32)cc1OC` (stereo not given), the Potency [1] was “inactive” and the Potency [2] was “inactive”.

In the case of `CC(=O)Nc1sc2c(c1-c1nc3ccccc3s1)CCN(C(=O)OC(C)(C)C)C2`, the Potency [1] is reported as “inactive” and the Potency [2] is reported as “inactive”.

`O=S(=O)(Nc1cnc2ccccc2c1)c1ccc(NCc2cccc(Cl)c2O)cc1` was tested, and the Potency [1] was “inactive” and the Potency [2] was “inactive”.

`Cc1ccc(NS(=O)(=O)c2ccc(N3CCCC3=O)cc2)cc1C` was tested, and the Potency [1] was “inactive” and the Potency [2] was “inactive”.

`Cc1cc(NC(=O)c2csc(NC(=O)Cc3ccc(Cl)c(Cl)c3)n2)no1` was tested, and the Potency [1] was “inactive” and the Potency [2] was “inactive”.

For `Cc1ccc(OCCn2c(CCNC(=O)Cc3cccc4ccccc34)nc3ccccc32)cc1`, the Potency [1] was “inactive” and the Potency [2] was “inactive”.

For `O=[S+]([O-])(Nc1ccc(N2CCNCC2)cc1)c1ccc(NCc2ccc(Cl)cc2O)cc1`, the Potency [1] was “inactive” and the Potency [2] was “inactive”.

`Cc1cc(C(C#N)c2ccc(Cl)cc2)c(Cl)cc1NC(=O)c1cc(I)cc(I)c1O` (stereo not given) was tested, and the Potency [1] was “inactive” and the Potency [2] was “inactive”.

For `Cc1ccc(C2N=C(Nc3nc4ccccc4o3)NC3=C2C(=O)CCC3)cc1` (stereo not given), the Potency [1] was “inactive” and the Potency [2] was “inactive”.

`O=C(NCCCc1ccccc1)C1CCN(c2nc(-c3ccc(Br)cc3)cs2)CC1` was tested, and the Potency [1] was “inactive” and the Potency [2] was “inactive”.

For `N#Cc1nc(Nc2cc(F)cc(Cl)c2)nc(NC2CCCC2)n1`, the Potency [1] was “inactive” and the Potency [2] was “inactive”.

`COC(=O)Nc1sc2c(c1-c1nc3ccccc3s1)CCNC2` was tested, and the Potency [1] was “inactive” and the Potency [2] was “inactive”.

For `CCCn1c(-c2ccc(F)cc2)nc2c(NCCCN(C)C)nc(C)nc21`, the Potency [1] was “inactive” and the Potency [2] was “inactive”.

For `CCCn1c(C)nc2c(Nc3ccccc3)nc(C)nc21`, the Potency [1] was “inactive” and the Potency [2] was “inactive”.
